Reference: ChEMBL document CHEMBL4513216, “Probing the Open Global Health Chemical Diversity Library for Multistage-Active Starting Points for Next-Generation Antimalarials” (ACS Infect Dis, 2020)
Among all 69,000 compounds or so, about 8,600 (12%) showed an effect of 50% or more. This is one part of a sample in which strong results are shown more often than they occur.

What follows are compounds tested on Plasmodium berghei (assay: Screen against P. berghei liver stage (PbLuc), transformed with Luciferase, at 10uM). Details: tested at 10 uM.
Format: functional, HepG2
Work on `Cc1ccoc1C1=NNC(=CN2CCOC(Cn3cccn3)C2)O1` (stereo not drawn) yielded an INHIBITION of -50.5%. `CCC=C(C)C(=O)NCc1ccnc(OC2CCOCC2)c1` gave an INHIBITION of 56%. `Cc1nc(C2(O)CCCNCC2)sc1CCOc1ccc(F)cc1` (stereo not drawn) was tested, and the INHIBITION was 47.2%. For `Cc1cccc(N2CCN(CCC(=O)NCc3cnc(C)cn3)CC2)c1`, the INHIBITION was 45.8%. `CNCC(=O)N1CCCC(c2cccc(Nc3nc(C)cc(C)n3)n2)C1` (stereo not drawn) was tested, and the INHIBITION was 33%. `Cc1nc[nH]c1-c1nccn1CCN(C)S(C)(=O)=O` was tested, and the INHIBITION was 8.86%. `CCn1c(C)cc(C(=O)N2CCCC(C(=O)c3nccn3C)C2)c1C` (stereo not drawn) showed an INHIBITION of -1.09%. `CNC(=O)c1sc2ccccc2c1C1CCN(c2cc(C)nc(C)n2)C1` (stereo not drawn) showed an INHIBITION of 74.9%. Compound `COCCNC(=O)N1CCSC2(CCCCC2)C1` has an INHIBITION of 52.6%. `CC(=O)N1CCC2(C1)c1ccccc1S(=O)(=O)N2CCC(C)C` (stereo not drawn) was tested, and the INHIBITION was -61.6%. `CC(C)c1nnc2n1CCN(Cc1ccc3c(c1)OCO3)CC2` was tested, and the INHIBITION was 54.6%. For `COc1nsc2nc(C3CCCN3C(C)=O)ccc12` (stereo not drawn), the INHIBITION was 26.12%. Work on `O=C(Nc1ccc(N2CCOCC2)nc1)N1CCc2sccc2C1` yielded an INHIBITION of -17.9%. `CCc1nnc(CN(C)Cc2cccc(C(=O)Nc3nccs3)c2)o1` showed an INHIBITION of 70.9%. `Cc1ccoc1C(=O)NC1CCN(Cc2cccc3ccccc23)CC1` showed an INHIBITION of 56.4%. For `CC(C)Cc1nc(CN2CCC(NC(=O)c3cccs3)CC2)no1`, the INHIBITION was 24.2%. Work on `CN(C)[C@@H]1CCN(C(=O)CC2CC2)[C@H]1Cc1cnn(C)c1` yielded an INHIBITION of 4.27%. `CCOc1ccccc1CN(C)C(C)c1nc(-c2cccnc2)no1` (stereo not drawn) showed an INHIBITION of 24.2%. Work on `Cc1cc(NC(=O)c2nc(N3CCCC3)ncc2Cl)nc(C(C)C)n1` yielded an INHIBITION of 66.8%. `CC(NC(=O)c1ccc(CS(C)(=O)=O)o1)c1ccc(F)c(F)c1` (stereo not drawn) gave an INHIBITION of 12.3%. `CC(C)N1c2sc(-c3ccccc3)nc2CC1C(=O)NC1CCCC1` (stereo not drawn) showed an INHIBITION of 57.1%. Work on `O=C(NC1CC1)N1CCc2ccc(=O)n(CC3CC3)c2CC1` yielded an INHIBITION of -55.2%. Work on `CCn1cc(C(=O)N2CCCC(c3[nH]ncc3S(C)(=O)=O)C2)cn1` (stereo not drawn) yielded an INHIBITION of 16.9%. `O=C(c1cnccn1)N1CCCC(Cc2cncc3ccccc23)C1` (stereo not drawn) showed an INHIBITION of -39.4%. Compound `O=C(CCc1ccc(F)c(F)c1)N1CCCCC1Cn1cccn1` (stereo not drawn) has an INHIBITION of 21.5%. `Cc1cnc(C)c(-c2cc(O)c3c(c2)CN(Cc2nccs2)CCO3)n1` was tested, and the INHIBITION was -16.9%. Compound `CN(Cc1cc2n(n1)CCNC2)Cc1n[nH]c2c1CCCCC2` has an INHIBITION of 44.3%. `CCc1cnc(N2CC[C@@H]3CN(C(C)=O)CCO[C@@H]3C2)nc1` was tested, and the INHIBITION was 45.8%. In the case of `O=C1CCCc2[nH]c(=O)c(C(=O)N(Cc3ccsc3)C3CC3)cc21`, the INHIBITION was 26.43%. With `CNc1nc(CNC(=O)Nc2ccc([S+](C)[O-])c(F)c2)cs1` (stereo not drawn) the INHIBITION was 22.955%. In the case of `Cc1cnc2[nH]c(C(F)(F)F)c(CN3CCSCC3)c2c1`, the INHIBITION was 21.1%. With `COC(=O)c1cnn(-c2cc(Oc3cccc(C)c3)ncn2)c1N` the INHIBITION was 72%. Work on `Cc1ccc(F)c(S(=O)(=O)N2CCCC2c2ccncc2)c1` (stereo not drawn) yielded an INHIBITION of 45.3%. With `COc1c(C2CCCN2C(=O)c2cnc[nH]2)c(C)nn1C` (stereo not drawn) the INHIBITION was 29.2%. `COCCN1CCN(CC(C)(O)c2cccc(C(F)(F)F)c2)CC1` (stereo not drawn) was tested, and the INHIBITION was 37.3%. `NC(=O)c1cn[nH]c1C1CCCN1C(=O)COc1ccccc1` (stereo not drawn) was tested, and the INHIBITION was 52.7%. `CC(=O)N1C[C@H]2CC[C@@H](C1)N(S(=O)(=O)c1ccc(C#N)cc1Cl)C2` gave an INHIBITION of 38.3%. For `CCc1ocnc1C(=O)N1CCN(c2ccc3ccccc3c2)CC1`, the INHIBITION was 26.5%. In the case of `Cc1ccc(N2CCC3(CCCN(C(=O)c4cnccn4)C3)C2)nn1` (stereo not drawn), the INHIBITION was 18.5%. With `Cc1nc(CC(=O)NCCN2CCC(c3ccccc3C)C2)cs1` (stereo not drawn) the INHIBITION was 42.4%. In the case of `O=c1ccc2c(n1CC1CC1)CCC(NS(=O)(=O)C1CC1)C2` (stereo not drawn), the INHIBITION was 14.8%. `O=C(CCc1ccccc1F)NS(=O)(=O)c1ccc2c(c1)OCCO2` showed an INHIBITION of 50.3%. In the case of `CCc1nc(NS(=O)(=O)c2cc(C)ccc2F)no1`, the INHIBITION was -7.9%. Work on `COc1ccc(S(=O)(=O)NCC(O)c2sccc2C)cc1Cl` (stereo not drawn) yielded an INHIBITION of 51.7%. `CC(=O)N1C[C@H]2CC[C@@H](C1)N(S(=O)(=O)c1ccccc1Cl)C2` showed an INHIBITION of -7.2%. Work on `COCCNc1nc(-c2ccc(S(=O)(=O)N3CCCCC3)cc2)cs1` yielded an INHIBITION of -1.16%. With `Cn1cc(C(=O)NCc2cncc3c2CCN(c2ccccn2)C3)cn1` the INHIBITION was 34%. Compound `O=C(Cn1nc(-c2ccc(F)cc2)oc1=O)NCc1ccncc1` has an INHIBITION of -6.79%. `CN(C)S(=O)(=O)c1ccc(CNc2ccc(Cl)cn2)cc1` showed an INHIBITION of 79.8%. Work on `O=c1[nH][nH]cc1-c1ccnc(NCCc2ccc(F)cc2)n1` yielded an INHIBITION of 20.4%. In the case of `CCC[C@@H]1CN(C(=O)c2cnc3ccccc3c2)C[C@H]1NS(C)(=O)=O`, the INHIBITION was 51.1%. `CCN(C)S(=O)(=O)N1CCCC(c2nc(-c3ccccc3)c[nH]2)C1` (stereo not drawn) was tested, and the INHIBITION was 89.1%. `O=C1C[C@H]2[C@@H](CCN2C(=O)Cc2cccs2)N1Cc1cccnc1` was tested, and the INHIBITION was 24.9%. In the case of `CN(CC(=O)NCC(F)(F)F)Cc1cccc2c1OCCO2`, the INHIBITION was 44.7%. Work on `CCc1cnc(CN(C(C)=O)C2CCN(Cc3nccn3C)C2)o1` (stereo not drawn) yielded an INHIBITION of -6.865%. `CC[C@@]1(O)CCN(C(=O)c2ccc(CN3CCCCCC3)cc2)C[C@H]1O` was tested, and the INHIBITION was 3.03%. `Cc1ccc(NC(=O)N2C[C@@H]3CC[C@H]2CN(Cc2cscn2)C3)cc1` was tested, and the INHIBITION was -28.6%. `Cc1nnc(CN(C)C2CCN(Cc3nnc(C4CCC4)o3)C2)n1C` (stereo not drawn) was tested, and the INHIBITION was 40.9%.
